AGP1-GFP MLPCN: alters AGP1-GFP fluorescence in TOR pathway yeast screen; S. cerevisiae AGP1-GFP multiplex flow cytometry, 3 h; GFP as percent of DMSO wells; GFP response vs DMSO, % at 10 µM; hit rate 0.02% among 320,000; AID 2066;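 active means GFP response relative to DMSO above a set limit, near screen average plus 3 SD, cut at about 150% in these data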;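 further: median GFP channel fluorescence of the gated AGP1 strain per well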
LAP4 TOR yeast: yeast TOR pathway LAP4-GFP modulation; S. cerevisiae LAP4-GFP multiplex, flow cytometry GFP, 3 h; median GFP as percent of DMSO wells; GFP response vs DMSO, % at 10 µM; hit rate 0.34% among 320,000; AID 2023;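 active means GFP response vs DMSO above a set limit, about the screen mean plus 3 SD, cut at about 150% in these data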
RPL19A-GFP yeast: alters RPL19A-GFP fluorescence in TOR pathway yeast screen; S. cerevisiae RPL19A-GFP strain, flow cytometry, 3 h; active compounds read low; percent response vs DMSO, % at 10 µM; hit rate 0.3% among 330,000; AID 2025;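 active means percent response vs DMSO below 50%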;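 further: median channel GFP fluorescence of the barcoded RPL19A-GFP strain; lower means less RPL19A-GFP as with rapamycin TOR inhibition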
CIT2 TOR yeast: alters CIT2-GFP fluorescence in TOR pathway yeast screen; S. cerevisiae CIT2-GFP strain, flow cytometry, 3 h; 100 means same as DMSO wells; GFP response vs DMSO, % at 10 µM; hit rate 0.065% among 320,000;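 active means GFP response relative to DMSO above a set limit, near the screen mean plus 3 SD, cut at about 150% in these data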;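 further: ratio of well median GFP fluorescence to mean of DMSO wells on the plate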
MEP2-GFP yeast: alters MEP2-GFP fluorescence in TOR pathway yeast screen. hit rate 0.51% among 330,000. S. cerevisiae MEP2-GFP strain, flow cytometry GFP, 3 h; 100% = DMSO control level. GFP response vs DMSO, % at 10 µM;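 active means GFP response versus DMSO above a set limit, roughly screen mean plus 3 SD, cut at about 180% in these data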;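 further: median GFP fluorescence of the barcode-gated MEP2-GFP cells per well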
LAP4 cherry2: second confirmation of modulators of TOR reporter LAP4-GFP in yeast. GFP response vs DMSO, % at 10 µM. S. cerevisiae LAP4-GFP strain, flow cytometry GFP, 3 h. hit rate 20% among 590. shares compounds with LAP4 TOR yeast;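 active means GFP signal as percent of the solvent control above about 150%, meaning raised reporter expression, limit read from the data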
MEP2-GFP pick2: second confirmation of modulators of TOR reporter MEP2-GFP in yeast | AID 2622 | GFP response vs DMSO, % at 10 µM | shares compounds with LAP4 TOR yeast | hit rate 10% among 590 | S. cerevisiae MEP2-GFP strain, flow cytometry GFP, 3 h;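 active means GFP signal above 150% of the solvent control wells, that is a rise of more than half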;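 further: median channel GFP fluorescence of all gated yeast cells per well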
RPL19A-GFP pick2: second confirmation of modulators of TOR reporter RPL19A-GFP in yeast | hit rate 3% among 590 | GFP response vs DMSO, % at 10 µM | AID 2623 | shares compounds with LAP4 TOR yeast | S. cerevisiae RPL19A-GFP strain, flow cytometry GFP, 3 h; active compounds read low; 100% means same as DMSO wells;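 active means under 65% GFP response relative to DMSO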;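 further: median GFP channel fluorescence per well over the all cells gate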
CIT2 GFP CP2: reconfirmed modulator of CIT2-GFP TOR reporter in yeast; hit rate 8% among 590; shares compounds with LAP4 TOR yeast; GFP response vs DMSO, % at 10 µM; S. cerevisiae CIT2-GFP strain, flow cytometry GFP, 3 h; DMSO control wells read 100%;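 active means GFP response vs DMSO above about 150%, limit read from the data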;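 further: median green fluorescence per well over all gated yeast cells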
AGP1 GFP CP2: second confirmation of modulators of TOR reporter AGP1-GFP in yeast | shares compounds with LAP4 TOR yeast | percent response vs DMSO, % at 10 µM | S. cerevisiae AGP1-GFP strain, flow cytometry GFP, 3 h | 590 tested, under 10 active;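 active means over 150 percent of DMSO response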;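 further: median GFP channel fluorescence over all cells without mother daughter split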
Yeast autofluor: compound is autofluorescent in yeast s288c cells. shares compounds with LAP4 TOR yeast. S. cerevisiae s288c, 520 nm autofluorescence, flow cytometry, 3 h; active compounds read high; zero means same as solvent-only cells. fluorescence change (kMESF span) at 33 µM. 610 tested, under 10 active. AID 2757;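 active means fluorescence span over the dose series, or activity score, above about 33, limit read from the data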
Yeast autofl DR: counter-screen for autofluorescence of TOR hits in yeast s288c | shares compounds with LAP4 TOR yeast | S. cerevisiae s288c parental, compound autofluorescence, flow cytometry, 3 h | fluorescence change (span) at 33 µM | 110 tested, under 10 active | AID 488829;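 active means fluorescence change span, or the activity score built from it, above 25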
TORC1 bypass gr: compounds blocking wildtype yeast growth but not TORC1 bypass cells; growth rating (0-3) at 30 µM; shares compounds with LAP4 TOR yeast; S. cerevisiae BY4741 spot growth rating, 48-72 h; active compounds read low; 120 tested, under 10 active;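 active means growth rating at most 1 for wild type yeast while the TORC1 bypass strain still grows fully, rated 3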
A number is an active result; i = inactive; nt = no result shown; + = active, no number; [ ] = another dose, or the depositor's remark. Sampled rows, rich in hits. Any-hit rate of the full collection: about 0.93%.

SMILES | AGP1-GFP MLPCN | LAP4 TOR yeast | RPL19A-GFP yeast | CIT2 TOR yeast | MEP2-GFP yeast | Yeast autofluor | Yeast autofl DR | TORC1 bypass gr | others
CCC(C)Nc1nc(N)c([N+](=O)[O-])c(Nc2cccc(F)c2)n1 (stereo not given) | nt | nt | nt | nt | nt | nt | i | i
C=CCN(c1ccccc1C(=O)NCC(=O)O)S(=O)(=O)c1ccccc1C | i | i | i | i | i | nt | nt | nt
Cc1sc2nc(COC(=O)CNC(=O)c3ccc(C(C)(C)C)cc3)[nH]c(=O)c2c1C | i | i | i | i | i | nt | nt | nt
Nc1nc(Nc2ccccc2)nc(Nc2cccc(F)c2)c1[N+](=O)[O-] | nt | nt | nt | nt | nt | nt | i | i
C=C(CC[C@@H](O)C(C)(C)O)[C@H]1CC[C@]2(C)[C@@H]1CCC1[C@@]3(C)CCC(=O)C(C)(C)C3CC[C@]12C (stereo not given in full) | i | 158 | i | i | i | nt | nt | nt | LAP4 cherry2=i;MEP2-GFP pick2=i;RPL19A-GFP pick2=i;CIT2 GFP CP2=i;AGP1 GFP CP2=i
COc1ccc(-c2cc3nc4n(c(=O)c3s2)CCC4)cc1 | i | i | i | i | i | i | nt | nt | LAP4 cherry2=i;MEP2-GFP pick2=i;RPL19A-GFP pick2=64;CIT2 GFP CP2=i;AGP1 GFP CP2=i
C=C(C)[C@@H]1CCC2(C(=O)O)CC[C@]3(C)[C@H](CC[C@@H]4[C@@]5(C)CCC(=O)C(C)(C)[C@@H]5CC[C@]43C)[C@@H]12 (stereo not given in full) | i | i | i | i | i | nt | nt | nt
Oc1c(Br)cc(Br)cc1/C=N/c1nccs1 | i | 194.1 | i | i | i | nt | nt | nt | LAP4 cherry2=i;MEP2-GFP pick2=i;RPL19A-GFP pick2=i;CIT2 GFP CP2=i;AGP1 GFP CP2=i
O=C(COc1ccc(F)cc1Cl)Nc1nc(-c2ccccn2)cs1 | i | 171 | i | i | i | i | i | i
CCN(CC)C(=O)Oc1ccnc2cc(Cl)ccc12 | i | i | i | i | i | i | i | i | LAP4 cherry2=i;MEP2-GFP pick2=198;RPL19A-GFP pick2=i;CIT2 GFP CP2=i;AGP1 GFP CP2=i
CCN(C(=O)Cn1c(=O)oc2cc(S(=O)(=O)N3CCCC3)ccc21)c1ccc(OC)cc1 | i | i | i | i | 504 | nt | nt | nt | LAP4 cherry2=i;MEP2-GFP pick2=i;RPL19A-GFP pick2=i;CIT2 GFP CP2=i;AGP1 GFP CP2=i
O=C1c2ccccc2C(=O)C1c1ccccn1 | i | i | i | i | i | nt | nt | nt
O=C(CSc1ccc([N+](=O)[O-])cc1)NNC(=O)c1ccccc1F | i | i | i | i | i | nt | nt | nt
Cc1ccc2nc(Cl)c3nnnn3c2c1 | i | 298 | i | i | i | i | i | i
CNc1nc(N)c([N+](=O)[O-])c(Nc2cccc(F)c2)n1 | i | i | i | 274[may fluoresce green] | 338[may fluoresce green] | i | i | 1 | LAP4 cherry2=i;MEP2-GFP pick2=+;RPL19A-GFP pick2=i;CIT2 GFP CP2=350;AGP1 GFP CP2=159
CCO[C@H]1OC(C(=O)N2CCOCC2)=C[C@@H](c2cn(C(C)=O)c3ccccc23)[C@@H]1CCCO | i | 223 | i | i | 507 | nt | nt | nt | LAP4 cherry2=i;MEP2-GFP pick2=i;RPL19A-GFP pick2=i;CIT2 GFP CP2=i;AGP1 GFP CP2=i
COc1cccc(/C=C2\SC(=S)N(CCCC(=O)Nc3ccc(C(=O)O)cc3)C2=O)c1 | i | i | i | 173 | i | i | nt | nt | LAP4 cherry2=i;MEP2-GFP pick2=i;RPL19A-GFP pick2=i;CIT2 GFP CP2=i;AGP1 GFP CP2=i
COc1ccc(C2=CC(=O)N(Nc3ccccc3)C2=O)cc1 | i | 232 | i | i | i | i | nt | nt
CCC(=O)N(C)CCc1cc2c(c(OC)c1/C=N/NC(=O)c1ccc(Br)cc1)OCO2 | i | i | i | i | i | nt | nt | nt
Cc1ccc(S(=O)(=O)NCC(C)n2nc(C)cc2C)cc1 (stereo not given) | i | i | i | i | i | nt | nt | nt

Assay outcomes as filed in PubChem BioAssay.
